Experimental data from the supplement of paper PMC11732987, “Enantioselective OTUD7B fragment discovery through chemoproteomics screening and high-throughput optimisation” (Communications Chemistry, 2025).

Assays:
Test in all cases: log2 ratio of Biotin-Ahx-Ub-VS probe labelling (fragment/DMSO); higher = less target engagement (more negative = stronger competition), active = hit call of the paper (q ≤ 0.05, log2 ratio ≤ -1)
Conditions in all cases: compound concentration: 200 uM; treatment time: 3 h
[1] = molecular target: USP34 (UniProt Q70CQ2)
Chain of USP34 (Q70CQ2 whole entry, the tested form may be a part): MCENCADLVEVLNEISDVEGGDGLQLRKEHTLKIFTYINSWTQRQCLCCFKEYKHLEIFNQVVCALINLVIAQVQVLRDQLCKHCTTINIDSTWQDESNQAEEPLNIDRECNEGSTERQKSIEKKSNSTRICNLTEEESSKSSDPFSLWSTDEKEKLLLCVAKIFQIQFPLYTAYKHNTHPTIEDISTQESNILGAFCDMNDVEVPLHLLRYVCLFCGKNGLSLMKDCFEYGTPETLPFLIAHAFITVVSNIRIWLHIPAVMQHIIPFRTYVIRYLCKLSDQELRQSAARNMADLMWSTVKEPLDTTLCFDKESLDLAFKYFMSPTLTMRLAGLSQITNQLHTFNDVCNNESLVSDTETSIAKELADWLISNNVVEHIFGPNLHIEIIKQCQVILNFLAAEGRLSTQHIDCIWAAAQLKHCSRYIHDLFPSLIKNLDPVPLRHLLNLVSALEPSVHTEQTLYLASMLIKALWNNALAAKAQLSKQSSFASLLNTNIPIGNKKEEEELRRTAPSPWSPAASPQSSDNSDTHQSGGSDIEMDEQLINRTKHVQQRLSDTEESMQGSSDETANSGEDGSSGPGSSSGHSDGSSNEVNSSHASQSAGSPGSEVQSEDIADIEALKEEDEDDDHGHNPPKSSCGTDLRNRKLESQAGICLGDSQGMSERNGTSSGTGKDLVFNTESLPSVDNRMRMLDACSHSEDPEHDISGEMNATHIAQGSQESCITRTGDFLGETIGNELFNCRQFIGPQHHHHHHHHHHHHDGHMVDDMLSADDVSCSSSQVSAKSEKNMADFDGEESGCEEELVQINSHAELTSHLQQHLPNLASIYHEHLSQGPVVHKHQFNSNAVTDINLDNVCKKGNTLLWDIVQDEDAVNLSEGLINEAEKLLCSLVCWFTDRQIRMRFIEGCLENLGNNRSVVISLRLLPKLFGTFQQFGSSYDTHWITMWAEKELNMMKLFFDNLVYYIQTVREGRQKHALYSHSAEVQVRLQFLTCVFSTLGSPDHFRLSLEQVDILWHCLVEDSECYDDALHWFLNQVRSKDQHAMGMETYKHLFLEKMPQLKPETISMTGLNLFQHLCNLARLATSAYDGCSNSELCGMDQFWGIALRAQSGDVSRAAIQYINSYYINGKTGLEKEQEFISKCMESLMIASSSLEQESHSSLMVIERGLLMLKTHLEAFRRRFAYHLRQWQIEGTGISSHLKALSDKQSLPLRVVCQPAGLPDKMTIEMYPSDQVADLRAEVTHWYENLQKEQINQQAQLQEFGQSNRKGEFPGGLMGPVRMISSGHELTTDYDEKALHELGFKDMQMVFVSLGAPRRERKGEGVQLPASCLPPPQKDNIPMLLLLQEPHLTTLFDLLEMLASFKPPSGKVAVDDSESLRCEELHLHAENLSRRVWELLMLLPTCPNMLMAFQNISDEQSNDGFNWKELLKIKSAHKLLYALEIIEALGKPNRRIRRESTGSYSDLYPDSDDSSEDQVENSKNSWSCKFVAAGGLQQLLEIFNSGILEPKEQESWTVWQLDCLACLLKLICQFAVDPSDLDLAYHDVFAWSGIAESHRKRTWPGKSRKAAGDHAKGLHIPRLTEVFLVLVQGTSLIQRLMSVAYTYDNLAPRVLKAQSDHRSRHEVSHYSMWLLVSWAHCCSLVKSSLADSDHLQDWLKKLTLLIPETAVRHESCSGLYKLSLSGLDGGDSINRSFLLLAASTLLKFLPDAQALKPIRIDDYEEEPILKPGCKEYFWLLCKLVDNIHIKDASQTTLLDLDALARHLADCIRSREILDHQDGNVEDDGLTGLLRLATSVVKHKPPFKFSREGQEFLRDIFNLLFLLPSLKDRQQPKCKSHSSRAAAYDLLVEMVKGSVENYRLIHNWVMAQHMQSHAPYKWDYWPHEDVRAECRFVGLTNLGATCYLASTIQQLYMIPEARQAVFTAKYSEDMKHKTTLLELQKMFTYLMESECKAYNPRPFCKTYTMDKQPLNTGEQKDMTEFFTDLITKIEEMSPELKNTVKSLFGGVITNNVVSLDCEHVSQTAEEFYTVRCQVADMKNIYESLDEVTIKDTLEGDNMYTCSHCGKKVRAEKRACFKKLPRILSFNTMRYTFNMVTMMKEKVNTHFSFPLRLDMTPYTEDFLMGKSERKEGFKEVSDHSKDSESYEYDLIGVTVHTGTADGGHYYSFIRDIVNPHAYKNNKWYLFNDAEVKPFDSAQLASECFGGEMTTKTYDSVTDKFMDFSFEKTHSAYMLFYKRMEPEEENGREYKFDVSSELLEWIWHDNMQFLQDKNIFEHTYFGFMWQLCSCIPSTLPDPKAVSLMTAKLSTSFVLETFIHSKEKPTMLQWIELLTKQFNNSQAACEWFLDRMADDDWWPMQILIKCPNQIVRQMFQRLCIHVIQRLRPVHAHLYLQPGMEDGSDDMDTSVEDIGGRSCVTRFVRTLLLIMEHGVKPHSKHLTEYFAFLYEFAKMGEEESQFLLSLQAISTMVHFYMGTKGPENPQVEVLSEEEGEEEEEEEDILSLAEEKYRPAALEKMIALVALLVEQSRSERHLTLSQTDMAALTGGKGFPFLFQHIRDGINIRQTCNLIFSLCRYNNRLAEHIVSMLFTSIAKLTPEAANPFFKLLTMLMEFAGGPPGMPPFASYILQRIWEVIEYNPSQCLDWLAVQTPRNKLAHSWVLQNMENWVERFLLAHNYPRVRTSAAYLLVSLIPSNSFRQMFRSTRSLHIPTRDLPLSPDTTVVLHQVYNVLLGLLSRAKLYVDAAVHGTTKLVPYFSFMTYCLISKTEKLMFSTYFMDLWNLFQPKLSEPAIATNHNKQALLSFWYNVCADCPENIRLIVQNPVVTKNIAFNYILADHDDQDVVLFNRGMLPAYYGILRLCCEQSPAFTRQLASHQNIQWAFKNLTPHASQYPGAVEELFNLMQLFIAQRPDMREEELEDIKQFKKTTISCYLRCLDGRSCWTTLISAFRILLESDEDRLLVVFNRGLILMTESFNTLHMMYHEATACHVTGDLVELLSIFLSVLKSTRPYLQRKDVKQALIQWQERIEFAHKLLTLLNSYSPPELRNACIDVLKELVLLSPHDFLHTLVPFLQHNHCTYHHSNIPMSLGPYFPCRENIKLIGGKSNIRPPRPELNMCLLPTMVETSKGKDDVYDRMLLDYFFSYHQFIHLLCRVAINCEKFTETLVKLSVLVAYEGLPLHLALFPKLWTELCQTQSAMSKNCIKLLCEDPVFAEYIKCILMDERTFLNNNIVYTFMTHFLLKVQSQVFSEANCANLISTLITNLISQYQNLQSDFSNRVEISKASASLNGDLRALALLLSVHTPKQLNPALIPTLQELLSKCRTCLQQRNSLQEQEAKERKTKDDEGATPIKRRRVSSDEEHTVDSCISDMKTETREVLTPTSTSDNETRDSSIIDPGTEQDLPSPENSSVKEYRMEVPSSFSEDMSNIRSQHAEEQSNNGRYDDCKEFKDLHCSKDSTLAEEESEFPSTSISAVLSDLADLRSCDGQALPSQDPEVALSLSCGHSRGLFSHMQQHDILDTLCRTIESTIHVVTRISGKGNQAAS
Summary of the method: (§1)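 HEK293T lysate in Tris/CHAPS/IGEPAL buffer with protease inhibitors (495 µg per sample) was given fragment at 200 µM or vehicle for 3 h, in triplicate. It then received Biotin-Ahx-Ub-VS at 0.5 µM final for 1 h. Labelled DUBs were NeutrAvidin-enriched, digested with LysC and trypsin, and run by diaPASEF LC-MS/MS. Values are average log2 fragment/vehicle ratios by unpaired t-test on global-median-normalised Spectronaut quantities of proteins with ≥2 unique peptides.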

[2] = molecular target: T1, USP36 (UniProt Q9P275)
T1 sequence (whole entry): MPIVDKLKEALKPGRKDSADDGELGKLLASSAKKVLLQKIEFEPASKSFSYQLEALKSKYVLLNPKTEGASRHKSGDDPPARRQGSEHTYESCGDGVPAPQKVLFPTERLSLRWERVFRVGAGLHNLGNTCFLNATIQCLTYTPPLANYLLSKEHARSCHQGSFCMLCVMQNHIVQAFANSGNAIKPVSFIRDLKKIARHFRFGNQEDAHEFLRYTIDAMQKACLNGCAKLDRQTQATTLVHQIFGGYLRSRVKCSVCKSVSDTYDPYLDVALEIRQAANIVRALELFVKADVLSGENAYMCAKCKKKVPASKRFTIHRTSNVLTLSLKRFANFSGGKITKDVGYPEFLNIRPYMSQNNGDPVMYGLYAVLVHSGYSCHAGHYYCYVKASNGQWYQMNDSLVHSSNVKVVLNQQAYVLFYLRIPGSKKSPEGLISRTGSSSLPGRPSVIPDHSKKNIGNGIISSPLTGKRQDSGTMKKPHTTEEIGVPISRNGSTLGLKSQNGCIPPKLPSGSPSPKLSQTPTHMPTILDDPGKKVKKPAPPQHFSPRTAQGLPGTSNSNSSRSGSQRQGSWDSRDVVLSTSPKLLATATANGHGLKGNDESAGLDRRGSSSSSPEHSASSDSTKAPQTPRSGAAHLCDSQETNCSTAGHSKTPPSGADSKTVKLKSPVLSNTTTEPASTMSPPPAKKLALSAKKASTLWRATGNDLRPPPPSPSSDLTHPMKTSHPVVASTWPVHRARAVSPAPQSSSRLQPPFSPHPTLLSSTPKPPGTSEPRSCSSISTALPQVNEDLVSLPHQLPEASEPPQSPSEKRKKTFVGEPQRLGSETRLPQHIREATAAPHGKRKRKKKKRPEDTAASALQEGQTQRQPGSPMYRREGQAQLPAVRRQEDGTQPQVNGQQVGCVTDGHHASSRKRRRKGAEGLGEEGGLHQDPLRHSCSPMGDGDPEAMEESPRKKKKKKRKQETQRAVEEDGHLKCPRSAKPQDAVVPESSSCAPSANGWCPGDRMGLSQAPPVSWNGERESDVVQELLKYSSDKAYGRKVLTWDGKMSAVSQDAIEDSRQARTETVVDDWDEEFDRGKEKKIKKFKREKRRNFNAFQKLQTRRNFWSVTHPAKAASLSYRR
Summary of the method: as §1

[3] = molecular target: T2, USP38 (UniProt Q8NB14)
T2 sequence (whole entry): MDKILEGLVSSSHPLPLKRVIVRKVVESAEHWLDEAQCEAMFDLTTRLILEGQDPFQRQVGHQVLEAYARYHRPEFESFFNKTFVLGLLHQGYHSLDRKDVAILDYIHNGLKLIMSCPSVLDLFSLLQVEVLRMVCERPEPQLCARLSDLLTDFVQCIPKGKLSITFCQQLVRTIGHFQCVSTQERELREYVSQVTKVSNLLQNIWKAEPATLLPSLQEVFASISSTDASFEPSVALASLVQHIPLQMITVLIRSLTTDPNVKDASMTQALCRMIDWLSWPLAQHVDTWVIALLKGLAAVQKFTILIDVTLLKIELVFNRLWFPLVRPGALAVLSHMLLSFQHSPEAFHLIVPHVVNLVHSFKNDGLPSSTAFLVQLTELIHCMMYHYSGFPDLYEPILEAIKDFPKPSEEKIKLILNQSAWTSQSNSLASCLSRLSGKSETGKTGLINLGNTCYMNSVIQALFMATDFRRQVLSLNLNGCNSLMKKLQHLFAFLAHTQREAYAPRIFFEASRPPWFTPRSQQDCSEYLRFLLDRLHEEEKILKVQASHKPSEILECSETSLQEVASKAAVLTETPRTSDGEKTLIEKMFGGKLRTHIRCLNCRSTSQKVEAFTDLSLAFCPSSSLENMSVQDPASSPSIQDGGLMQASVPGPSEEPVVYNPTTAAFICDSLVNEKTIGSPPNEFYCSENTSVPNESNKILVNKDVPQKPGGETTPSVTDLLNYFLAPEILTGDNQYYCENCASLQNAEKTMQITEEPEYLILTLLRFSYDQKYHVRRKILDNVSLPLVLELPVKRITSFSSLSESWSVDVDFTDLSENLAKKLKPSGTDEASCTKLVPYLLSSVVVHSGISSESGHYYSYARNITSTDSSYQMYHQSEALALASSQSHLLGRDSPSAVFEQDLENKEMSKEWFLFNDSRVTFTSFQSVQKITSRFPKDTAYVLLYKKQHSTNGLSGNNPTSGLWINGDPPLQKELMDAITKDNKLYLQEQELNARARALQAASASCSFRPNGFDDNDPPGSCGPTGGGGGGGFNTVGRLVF
Summary of the method: as §1

[4] = molecular target: T3, USP39 (UniProt Q53GS9)
T3 sequence (whole entry): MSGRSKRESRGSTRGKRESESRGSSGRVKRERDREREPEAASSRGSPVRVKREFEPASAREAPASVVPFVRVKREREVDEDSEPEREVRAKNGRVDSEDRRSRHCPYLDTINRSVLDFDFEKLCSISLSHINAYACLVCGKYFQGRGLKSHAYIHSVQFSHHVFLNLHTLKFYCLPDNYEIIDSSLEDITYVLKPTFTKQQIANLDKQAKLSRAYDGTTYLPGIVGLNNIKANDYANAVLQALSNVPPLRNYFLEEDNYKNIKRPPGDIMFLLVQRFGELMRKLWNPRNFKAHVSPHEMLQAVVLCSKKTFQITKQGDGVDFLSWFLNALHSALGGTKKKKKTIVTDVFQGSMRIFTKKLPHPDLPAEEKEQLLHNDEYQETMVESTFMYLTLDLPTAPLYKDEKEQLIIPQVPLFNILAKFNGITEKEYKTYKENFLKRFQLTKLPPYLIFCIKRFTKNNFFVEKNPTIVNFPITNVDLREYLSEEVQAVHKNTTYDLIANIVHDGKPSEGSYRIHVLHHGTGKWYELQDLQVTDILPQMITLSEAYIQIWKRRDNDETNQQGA
Summary of the method: as §1

[5] = molecular target: T4, USP4 (UniProt Q13107)
T4 sequence (whole entry): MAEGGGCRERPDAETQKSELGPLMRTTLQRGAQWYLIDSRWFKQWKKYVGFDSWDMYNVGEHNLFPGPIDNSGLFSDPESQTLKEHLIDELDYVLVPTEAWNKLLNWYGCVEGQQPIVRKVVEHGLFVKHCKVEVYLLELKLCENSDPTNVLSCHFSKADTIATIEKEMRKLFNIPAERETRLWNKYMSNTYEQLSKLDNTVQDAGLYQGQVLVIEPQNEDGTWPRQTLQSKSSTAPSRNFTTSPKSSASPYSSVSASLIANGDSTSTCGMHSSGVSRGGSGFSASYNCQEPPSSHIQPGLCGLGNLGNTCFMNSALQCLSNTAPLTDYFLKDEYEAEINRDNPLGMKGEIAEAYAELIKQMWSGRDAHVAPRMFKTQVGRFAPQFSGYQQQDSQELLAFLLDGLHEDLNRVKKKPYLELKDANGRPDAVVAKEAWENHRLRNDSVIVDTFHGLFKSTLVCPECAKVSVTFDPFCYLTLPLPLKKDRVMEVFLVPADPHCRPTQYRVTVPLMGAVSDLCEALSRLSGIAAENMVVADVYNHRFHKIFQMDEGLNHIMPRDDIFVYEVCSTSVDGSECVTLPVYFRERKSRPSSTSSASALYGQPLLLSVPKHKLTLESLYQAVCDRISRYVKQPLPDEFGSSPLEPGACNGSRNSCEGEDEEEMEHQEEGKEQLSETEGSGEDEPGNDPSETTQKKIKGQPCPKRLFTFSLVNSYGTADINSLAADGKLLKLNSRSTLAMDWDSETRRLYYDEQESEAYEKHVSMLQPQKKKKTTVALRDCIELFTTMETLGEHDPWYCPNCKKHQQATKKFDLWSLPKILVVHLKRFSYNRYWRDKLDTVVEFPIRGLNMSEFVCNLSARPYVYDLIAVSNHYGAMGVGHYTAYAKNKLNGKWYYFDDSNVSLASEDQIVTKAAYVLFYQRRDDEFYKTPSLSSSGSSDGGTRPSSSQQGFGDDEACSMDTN
Summary of the method: as §1

Measured: log2 ratio of Biotin-Ahx-Ub-VS probe labelling

CC(C)n1nccc1NC(=O)CCl
inactive: [1] -0.109 | [2] -0.0105 | [3] -0.0818 | [4] -0.252 | [5] -0.0708
